Calls of active or inactive are those of the source. How the source made its calls: active means hit-call score of the fitted dose curve at least 0.9, where 1 is the maximum; inactive means score below 0.9.
Experiment: APR_HepG2_MicrotubuleCSK_24hr: Apredica 24-hour HepG2 Assay for Microtubule CSK Stabilty (AID 2282909)
Conditions: HepG2 microtubule cytoskeleton imaging, actives raise or lower the signal
Experimental: APR_HepG2_24hr is a cell-based, multiplexed-readout assay that uses HepG2, a human liver cell line, with measurements taken at 24 hours after chemical dosing in a 384-well plate.APR_HepG2_MicrotubuleCSK_24hr is one of 10 assay component(s) measured or calculated from the APR_HepG2_24hr assay. It is designed to make measurements of protein conformation, a form of conformation reporter, as detected with fluorescence intensity signals by HCS Fluorescent Imaging technology.Data from the assay component APR_HepG2_MicrotubuleCSK_24hr was analyzed into 1 assay endpoint. This assay endpoint, APR_HepG2_MicrotubuleCSK_24hr, was analyzed with bidirectional fitting relative to DMSO as the negative control and baseline of activity. Using a type of conformation reporter, measures of protein for gain or loss-of-signal activity can be used to understand the signaling at the cellular-level. Furthermore, this assay endpoint can be referred to as a primary readout, because this assay has produced multiple assay endpoints where this one serves a signaling function. To generalize the intended target to other relatable targets, this assay endpoint is annotated to the cell morphology intended target family, where the subfamily is cell conformation.
Cells were treated with dimethyl sulfoxide (DMSO) as a solvent control at a final concentration of 0.5% v/v or with compounds in DMSO with a resulting final DMSO concentration of 0.5% v/v. Compound treatment was done at concentrations of 0.39, 0.78, 1.56, 3.12, 6.24, 12.5, 25, 50, 100, and 200 uM in duplicate on each plate. Cells were treated with compounds for 1, 24, or 72 hr. Carbonyl […] m-chloro-phenylhydrazone (CCCP) and taxol were used as positive controls for mitochondrial function and cytoskeletal stability, respectively; DMSO served as the negative control for this experiment. Cells were fixed by the direct addition of 50 uL formaldehyde in Hank's Balanced Salt Solution (HBSS) to a final concentration of 3.7%. After incubation in the fixation medium for 30 min at room temperature (293-298 K), cells were rinsed twice with HBSS and treated with cell permeabilization buffer (16 uL of 0.5% Triton X-100) for 10 min at room temperature (293-298 K) before labeling. For mitochondrial membrane potential and mitochondrial measurements, pre-fixed cells were incubated with 50 uL of MitoTracker Red CMXRos (Invitrogen) at a concentration of 250 nM for 30 min before fixation. In the remaining cases, post-fixed cells were labeled by incubation with a multiplexed mixture of primary antibodies in HBSS for 60 min at room temperature (293-298 K) to detect immunoreactivity of c-Jun (1:500), phospho-histone H3 (1:100), phospho-histone H2A.x (1:200), p53 (1:400), alpha-tubulin (1:200) and Hoechst 33342 (2 ug/mL). Cells were labeled for multiplexed imaging on two separate plates: a) Hoechst 33342, MitoTracker Red, phospho-histone H3, and alpha-tubulin, and b) Hoechst 33342, phospho-histone H2A.x, and c-Jun. A final rinse with HBSS (50 uL) was performed before analysis. The primary and secondary antibodies for the proteins were phospho-histone H3 (rabbit anti-phospho-histone H3 and FITC-donkey anti-rabbit IgG), phospho-histone H2A.x (mouse anti-phospho-histone H2A.x and FITC-donkey anti-mouse IgG), c-Jun (rabbit anti-phospho-c-Jun and Cy3-donkey anti-rabbit IgG), p53 (sheep anti-p53 and Cy5-donkey anti-sheep IgG), alpha-tubulin (mouse anti-alpha-tubulin and Cy5-donkey anti-mouse IgG). These antibodies are available as the CellCiphr HepG2 assay kit (Millipore).Digital images of each well were captured using a Cellomics ArrayScan VTI (Thermo Scientific Cellomics) (0.8 NA objective, 0.63x optical coupler, and XF-93 filter set) at 20x magnification. The images were acquired using the autofocus feature of the ArrayScan instrument, which entails the following steps. First, the camera focuses on channel 1 (Hoechst 33342), where nuclei are identified. Second, a Z offset of 1 um is used for capturing mitochondria (MitoTracker Red). […]

Compound	outcome	AC50
CCOP(=S)(OCC)Oc1cc(C)nc(C(C)C)n1	inactive	
COc1ccc(C(=CC(=O)N2CCOCC2)c2ccc(Cl)cc2)cc1OC	inactive	
CC(C)N(C(=O)SCC(Cl)=C(Cl)Cl)C(C)C	inactive	
CCCCOC(=O)c1ccccc1C(=O)O	inactive	
CCc1cccc(C)c1N(C(=O)CCl)C(C)COC (stereo not given)	inactive	
CNc1cnn(-c2cccc(C(F)(F)F)c2)c(=O)c1Cl	inactive	
CC(C1CC1)C(O)(Cn1cncn1)c1ccc(Cl)cc1 (stereo not given)	inactive	
CSC1=N[C@@](C)(c2ccccc2)C(=O)N1Nc1ccccc1		43.3 µM (active)
CCC(=O)Nc1ccc(Cl)c(Cl)c1	inactive	
CNC(=O)ON=C(C)SC	inactive	
CC1(C(=O)Nc2ccc(O)c(Cl)c2Cl)CCCCC1		94 µM (active)
CCOC(=O)CC(SP(=O)(OC)OC)C(=O)OCC (stereo not given)	inactive	
O=C(O)c1cc(Oc2ccc(C(F)(F)F)cc2Cl)ccc1[N+](=O)[O-]	inactive	
CC(COc1ccc(Oc2ccccc2)cc1)Oc1ccccn1 (stereo not given)	inactive	
C[Si](Cn1cncn1)(c1ccc(F)cc1)c1ccc(F)cc1	inactive	
CN1COCN(Cc2cnc(Cl)s2)C1=N[N+](=O)[O-]	inactive	
CCCCOC(=O)[C@@H](C)Oc1ccc(Oc2ccc(C#N)cc2F)cc1	inactive	
CC(=NC#N)N(C)Cc1ccc(Cl)nc1	inactive	
CCNc1nc(Cl)nc(NC(C)(C)C#N)n1	inactive	
CN(C)[C@@H]1C(=O)C(C(N)=O)=C(O)[C@@]2(O)C(=O)C3=C(O)c4c(O)cccc4[C@@](C)(O)[C@H]3[C@H](O)[C@@H]12	inactive	

Compound	outcome	AC50
CC(C)[C@H](C(=O)O[C@H](C#N)c1cccc(Oc2ccccc2)c1)c1ccc(Cl)cc1	inactive	
CC1=NNC(=O)N(/N=C/c2cccnc2)C1	inactive	
C=C(C)[C@H]1Cc2c(ccc3c2O[C@@H]2COc4cc(OC)c(OC)cc4[C@@H]2C3=O)O1	inactive	
Cc1ccn2nc(S(=O)(=O)Nc3c(F)cccc3F)nc2n1	inactive	
CCCOCC(=Nc1ccc(Cl)cc1C(F)(F)F)n1ccnc1	inactive	
CCC(CC)Nc1c([N+](=O)[O-])cc(C)c(C)c1[N+](=O)[O-]	inactive	
N#CSCSC#N	inactive	
CC[C@H](C)[C@H]1O[C@]2(C=C[C@@H]1C)C[C@@H]1C[C@@H](C/C=C(\C)[C@@H](O[C@H]3C[C@H](OC)[C@@H](O[C@H]4C[C@H](OC)[C@@H](NC)[C@H](C)O4)[C@H](C)O3)[C@@H](C)/C=C/C=C3\CO[C@@H]4[C@H](O)C(C)=C[C@@H](C(=O)O1)[C@]34O)O2		12.6 µM (active)
CCOP(=S)(OCC)SCCSCC	inactive	
Nc1c(Cl)cc([N+](=O)[O-])cc1Cl	inactive	
Nc1nc(N)nc(NC2CC2)n1	inactive	
CCOP(=S)(OCC)Oc1ccc([N+](=O)[O-])cc1	inactive	
CNC(=O)Oc1cccc2c1OC(C)(C)O2	inactive	
CCOP(=S)(OCC)Oc1ccc2c(C)c(Cl)c(=O)oc2c1	inactive	
CNC(=O)ON=C(SC)C(=O)N(C)C	inactive	
CCOP(=O)(OCC)Oc1cc(C)nc(C(C)C)n1	inactive	
COP(=O)(NC(C)=O)SC (stereo not given)	inactive	
CCCOc1nn(C(=O)NS(=O)(=O)c2ccccc2C(=O)OC)c(=O)n1C	inactive	
C#CC(C)(C)NC(=O)c1cc(Cl)cc(Cl)c1	inactive	
COP(=O)(OC)SCn1c(=O)oc2cc(Cl)cnc21		30.2 µM (active)

Reference: PubChem BioAssay (EPA / NIEHS)
